The results in this text go back to the supplement of paper PMC10849652.

About 8,800 targets were measured; listed, in parts, are those with a hit and a random draw of the rest. About 0.5% of all pairs of compound and target were hits. A number with no mark means an inactive call.

Chain of UniProt O15243 (O15243 whole entry, looked up): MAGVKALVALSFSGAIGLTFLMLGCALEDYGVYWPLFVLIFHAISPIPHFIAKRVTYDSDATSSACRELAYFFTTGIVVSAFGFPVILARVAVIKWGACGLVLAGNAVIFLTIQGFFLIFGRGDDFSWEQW
Chain of UniProt O95819 (O95819 whole entry, looked up): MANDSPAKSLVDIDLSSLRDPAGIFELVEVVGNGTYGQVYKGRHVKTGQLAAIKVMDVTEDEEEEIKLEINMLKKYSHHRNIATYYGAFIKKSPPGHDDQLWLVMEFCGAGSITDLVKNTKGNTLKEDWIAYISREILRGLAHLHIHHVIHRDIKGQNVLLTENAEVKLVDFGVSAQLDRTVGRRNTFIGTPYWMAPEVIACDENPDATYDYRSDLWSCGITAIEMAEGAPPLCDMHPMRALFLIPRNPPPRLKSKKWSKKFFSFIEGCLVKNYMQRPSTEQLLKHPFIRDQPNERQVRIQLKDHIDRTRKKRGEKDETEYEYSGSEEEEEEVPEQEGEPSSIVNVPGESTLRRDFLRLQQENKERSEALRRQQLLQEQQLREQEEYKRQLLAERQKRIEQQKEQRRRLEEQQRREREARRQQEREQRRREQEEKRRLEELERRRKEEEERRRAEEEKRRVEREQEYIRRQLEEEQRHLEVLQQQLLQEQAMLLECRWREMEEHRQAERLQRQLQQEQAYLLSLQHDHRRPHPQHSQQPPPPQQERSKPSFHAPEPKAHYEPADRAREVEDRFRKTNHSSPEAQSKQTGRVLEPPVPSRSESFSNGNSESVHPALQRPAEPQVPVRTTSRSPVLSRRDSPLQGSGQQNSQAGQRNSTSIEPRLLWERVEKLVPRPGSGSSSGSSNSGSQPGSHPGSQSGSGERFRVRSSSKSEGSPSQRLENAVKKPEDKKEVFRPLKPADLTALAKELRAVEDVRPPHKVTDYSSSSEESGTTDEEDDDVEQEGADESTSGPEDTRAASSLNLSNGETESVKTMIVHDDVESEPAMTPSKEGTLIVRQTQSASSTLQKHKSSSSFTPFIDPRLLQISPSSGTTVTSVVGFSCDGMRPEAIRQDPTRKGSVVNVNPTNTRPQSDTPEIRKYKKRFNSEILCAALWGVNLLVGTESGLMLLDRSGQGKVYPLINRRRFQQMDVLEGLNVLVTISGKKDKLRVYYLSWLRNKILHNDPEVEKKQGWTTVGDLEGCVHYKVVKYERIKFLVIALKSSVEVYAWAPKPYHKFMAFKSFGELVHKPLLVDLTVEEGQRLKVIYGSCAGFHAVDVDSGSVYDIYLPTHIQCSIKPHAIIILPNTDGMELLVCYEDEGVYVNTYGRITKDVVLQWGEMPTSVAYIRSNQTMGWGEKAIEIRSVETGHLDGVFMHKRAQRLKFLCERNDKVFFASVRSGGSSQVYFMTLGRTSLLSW
Chain of UniProt Q7Z7M0 (Q7Z7M0 whole entry, looked up): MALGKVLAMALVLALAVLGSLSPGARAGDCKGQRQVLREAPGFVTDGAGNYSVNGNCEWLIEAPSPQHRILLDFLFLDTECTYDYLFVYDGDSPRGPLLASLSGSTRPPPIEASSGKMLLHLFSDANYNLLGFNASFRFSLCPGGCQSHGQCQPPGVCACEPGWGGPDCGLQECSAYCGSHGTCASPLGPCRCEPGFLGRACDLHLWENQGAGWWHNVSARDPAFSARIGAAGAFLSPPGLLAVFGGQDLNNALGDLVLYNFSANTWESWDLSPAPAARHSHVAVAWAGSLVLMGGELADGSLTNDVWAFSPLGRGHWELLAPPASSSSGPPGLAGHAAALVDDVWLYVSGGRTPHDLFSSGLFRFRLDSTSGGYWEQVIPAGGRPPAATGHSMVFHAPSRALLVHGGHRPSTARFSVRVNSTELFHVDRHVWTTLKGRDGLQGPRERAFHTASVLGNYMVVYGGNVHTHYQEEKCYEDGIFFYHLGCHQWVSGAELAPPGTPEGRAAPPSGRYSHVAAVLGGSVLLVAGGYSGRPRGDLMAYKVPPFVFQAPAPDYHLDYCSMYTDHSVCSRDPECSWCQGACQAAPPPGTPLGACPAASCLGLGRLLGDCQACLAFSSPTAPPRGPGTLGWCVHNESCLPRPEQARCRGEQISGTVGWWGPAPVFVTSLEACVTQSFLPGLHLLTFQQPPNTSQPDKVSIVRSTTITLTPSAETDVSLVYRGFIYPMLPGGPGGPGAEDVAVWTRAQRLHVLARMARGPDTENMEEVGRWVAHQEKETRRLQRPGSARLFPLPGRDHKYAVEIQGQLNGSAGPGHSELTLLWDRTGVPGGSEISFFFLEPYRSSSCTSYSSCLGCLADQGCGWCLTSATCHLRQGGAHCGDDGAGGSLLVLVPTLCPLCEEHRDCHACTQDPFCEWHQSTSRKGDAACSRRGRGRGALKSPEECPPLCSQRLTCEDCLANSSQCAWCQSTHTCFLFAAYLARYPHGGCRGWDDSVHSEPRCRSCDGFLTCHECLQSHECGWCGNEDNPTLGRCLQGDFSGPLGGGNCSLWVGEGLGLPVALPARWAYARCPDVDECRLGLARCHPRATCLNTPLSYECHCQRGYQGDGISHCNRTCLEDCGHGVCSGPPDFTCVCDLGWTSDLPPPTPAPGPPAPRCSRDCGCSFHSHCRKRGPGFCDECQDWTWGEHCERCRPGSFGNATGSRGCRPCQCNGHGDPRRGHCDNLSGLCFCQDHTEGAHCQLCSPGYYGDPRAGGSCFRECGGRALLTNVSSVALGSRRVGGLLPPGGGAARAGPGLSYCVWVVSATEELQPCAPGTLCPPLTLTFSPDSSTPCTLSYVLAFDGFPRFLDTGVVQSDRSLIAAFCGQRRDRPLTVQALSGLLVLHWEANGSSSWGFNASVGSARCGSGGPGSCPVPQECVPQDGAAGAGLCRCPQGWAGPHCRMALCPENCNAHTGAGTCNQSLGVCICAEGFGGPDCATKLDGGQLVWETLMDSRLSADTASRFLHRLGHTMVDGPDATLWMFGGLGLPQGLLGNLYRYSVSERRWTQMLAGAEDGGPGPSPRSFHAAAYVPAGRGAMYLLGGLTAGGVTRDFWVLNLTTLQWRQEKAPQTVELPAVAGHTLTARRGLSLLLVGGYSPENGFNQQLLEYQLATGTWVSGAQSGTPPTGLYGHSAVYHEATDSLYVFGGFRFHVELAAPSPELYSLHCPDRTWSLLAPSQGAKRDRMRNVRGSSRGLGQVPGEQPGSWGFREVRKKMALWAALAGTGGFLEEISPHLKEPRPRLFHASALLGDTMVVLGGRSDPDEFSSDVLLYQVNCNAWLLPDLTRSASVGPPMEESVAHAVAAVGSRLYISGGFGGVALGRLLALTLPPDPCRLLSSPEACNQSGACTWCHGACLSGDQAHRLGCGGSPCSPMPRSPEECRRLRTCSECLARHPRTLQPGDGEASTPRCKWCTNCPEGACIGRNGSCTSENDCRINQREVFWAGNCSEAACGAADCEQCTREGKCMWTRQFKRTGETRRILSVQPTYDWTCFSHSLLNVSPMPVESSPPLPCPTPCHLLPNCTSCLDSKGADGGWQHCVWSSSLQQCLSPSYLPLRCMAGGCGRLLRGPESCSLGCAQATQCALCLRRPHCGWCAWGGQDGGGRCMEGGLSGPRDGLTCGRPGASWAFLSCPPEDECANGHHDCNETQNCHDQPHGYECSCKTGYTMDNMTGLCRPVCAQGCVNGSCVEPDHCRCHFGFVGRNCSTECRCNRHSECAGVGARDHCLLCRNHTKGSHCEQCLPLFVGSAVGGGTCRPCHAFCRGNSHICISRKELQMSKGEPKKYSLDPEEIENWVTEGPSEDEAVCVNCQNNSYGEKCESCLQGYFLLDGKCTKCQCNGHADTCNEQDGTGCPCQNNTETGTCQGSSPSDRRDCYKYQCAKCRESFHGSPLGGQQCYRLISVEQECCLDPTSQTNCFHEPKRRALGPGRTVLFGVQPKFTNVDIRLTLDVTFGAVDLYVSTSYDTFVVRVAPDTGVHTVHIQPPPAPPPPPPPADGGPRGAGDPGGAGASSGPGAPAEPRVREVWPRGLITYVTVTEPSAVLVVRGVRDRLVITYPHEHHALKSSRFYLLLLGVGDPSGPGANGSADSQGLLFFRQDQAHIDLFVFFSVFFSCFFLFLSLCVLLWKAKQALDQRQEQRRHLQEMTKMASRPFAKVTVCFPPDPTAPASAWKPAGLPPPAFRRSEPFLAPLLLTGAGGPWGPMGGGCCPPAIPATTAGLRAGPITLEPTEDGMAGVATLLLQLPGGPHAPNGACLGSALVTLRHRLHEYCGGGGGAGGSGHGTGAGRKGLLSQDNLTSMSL
Chain of UniProt Q8N5J2 (Q8N5J2 whole entry, looked up): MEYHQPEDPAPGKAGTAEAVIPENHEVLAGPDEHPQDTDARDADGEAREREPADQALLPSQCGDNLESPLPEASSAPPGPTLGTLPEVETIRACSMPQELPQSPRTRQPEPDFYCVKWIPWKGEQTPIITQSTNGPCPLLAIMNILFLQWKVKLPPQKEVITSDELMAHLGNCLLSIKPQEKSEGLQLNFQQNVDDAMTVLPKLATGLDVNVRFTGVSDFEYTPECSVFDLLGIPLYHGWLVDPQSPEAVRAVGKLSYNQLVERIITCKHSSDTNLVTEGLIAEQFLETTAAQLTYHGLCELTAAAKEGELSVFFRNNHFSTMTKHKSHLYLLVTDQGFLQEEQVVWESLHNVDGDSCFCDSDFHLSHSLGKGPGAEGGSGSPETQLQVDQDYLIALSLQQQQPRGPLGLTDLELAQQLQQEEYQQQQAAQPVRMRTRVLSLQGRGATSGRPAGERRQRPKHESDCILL
Chain of UniProt Q16553 (Q16553 whole entry, looked up): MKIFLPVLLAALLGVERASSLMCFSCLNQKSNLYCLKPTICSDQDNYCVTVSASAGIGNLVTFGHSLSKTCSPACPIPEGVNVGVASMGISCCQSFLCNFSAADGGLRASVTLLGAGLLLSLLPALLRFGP
Chain of UniProt Q8WXB1 (Q8WXB1 whole entry, looked up): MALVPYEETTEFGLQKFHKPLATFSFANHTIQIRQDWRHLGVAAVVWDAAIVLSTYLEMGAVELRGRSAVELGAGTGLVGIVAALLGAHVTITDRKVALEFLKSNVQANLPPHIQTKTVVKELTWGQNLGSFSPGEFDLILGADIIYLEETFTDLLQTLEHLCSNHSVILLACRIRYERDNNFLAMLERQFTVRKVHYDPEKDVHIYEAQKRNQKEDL

Compound in the first experiment: Cc1cc(Nc2cc(N3CCN(C)CC3)nc(Sc3ccc(NC(=O)C4CC4)cc3)n2)n[nH]1 [tozasertib]
Description: log2 fold change, soluble protein after heating vs DMSO (PISA); higher = thermal stabilisation; K562 lysate, 10 uM; active = over 0.2 and 3.5 SD of the protein, either way, in both replicates (recomputed). The gist of the method:
(§1)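 Dounce homogenisation of K562 pellets in PBS pH 7.4 with 1 mM MgCl2 produced a crude extract, used at 1 mg/mL protein. Exposure to 10 μM compound lasted 30 min, and aliquots were then heated for 3 min across 48°C-58°C, pooled and brought to 0.5% NP-40 at 4°C. The supernatant after 21,000xg for 90 min was quantified by TMTpro 16plex LC-MS/MS with channel sums equalised. Duplicate values are given as log-two fold change in thermal stability relative to solvent controls.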
For the target MAP4K4 isoform 3 (UniProt O95819), the log2 fold change is 0.014.

MARCHF6 (UniProt O60337): the log2 fold change is 0.004.

On to KLC1 isoform 10 (UniProt Q07866), for which the log2 fold change was 0.016.

For LSM11 (UniProt P83369), the log2 fold change was 0.011.

On to KIF18B (UniProt Q86Y91), for which the log2 fold change is -0.161.

As for KRAS isoform 2 (UniProt P01116), the log2 fold change is -0.043.

As for MAPK7 (UniProt Q13164), the log2 fold change was -0.029.

Turning to LIMK1 (UniProt P53667), the log2 fold change is 0.096.

In the case of MEGF8 (UniProt Q7Z7M0), the log2 fold change was 0.02.

On to MAPK12 (UniProt P53778), for which the log2 fold change is 0.248.

In the case of KIFC3 isoform 6 (UniProt Q9BVG8), the log2 fold change was -0.111.

For the target LEPROT (UniProt O15243), the log2 fold change was -0.116.

In the case of MMS22L (UniProt Q6ZRQ5), the log2 fold change was 0.087.

With MRC2 (UniProt Q9UBG0), the log2 fold change is 0.063.

Take LY6E (UniProt Q16553): the log2 fold change was 0.079.

Consider MCMBP isoform 2 (UniProt Q9BTE3), for which the log2 fold change is 0.013.

Take LGALS3BP (UniProt Q08380): the log2 fold change is 0.115.

Take LRP1 (UniProt Q07954): the log2 fold change is 0.239.

Regarding MAP3K6 (UniProt O95382), the log2 fold change is -0.061.

For KMT2B (UniProt Q9UMN6), the log2 fold change was 0.073.

Consider LRRC9 (UniProt Q6ZRR7), for which the log2 fold change was 0.053.

MINDY1 isoform 3 (UniProt Q8N5J2): the log2 fold change is -0.036.

On to KRIT1 (UniProt O00522), for which the log2 fold change was -0.043.

In the case of MAPKAP1 (UniProt Q9BPZ7), the log2 fold change is 0.113.

Consider MAP4 isoform 5 (UniProt P27816), for which the log2 fold change was 0.008.

For the target LRRC7 (UniProt Q96NW7), the log2 fold change is -0.018.

Turning to MAP4K4 isoform 6 (UniProt O95819), the log2 fold change was 0.102.

Compound in the next experiment: Cc1ccc(-n2nc(C(C)(C)C)cc2NC(=O)Nc2ccc(OCCN3CCOCC3)c3ccccc23)cc1 [doramapimod]
The description is as above. An outline of the steps:
as §1
Regarding MAP4K4 isoform 3 (UniProt O95819), the log2 fold change is 0.087.

Take MARCHF6 (UniProt O60337): the log2 fold change is 0.003.

Consider MAP3K4 isoform 2 (UniProt Q9Y6R4), for which the log2 fold change is -0.007.

Consider LSM11 (UniProt P83369), for which the log2 fold change is 0.123.

Take METTL21A (UniProt Q8WXB1): the log2 fold change is -0.081.

For the target KIF18B (UniProt Q86Y91), the log2 fold change is 0.077.

Regarding KLHL12 isoform 2 (UniProt Q53G59), the log2 fold change was 0.003.

Regarding KRAS isoform 2 (UniProt P01116), the log2 fold change was -0.062.

Consider MAPK7 (UniProt Q13164), for which the log2 fold change is 0.01.

In the case of MME (UniProt P08473), the log2 fold change was 0.002.

For the target LIMK1 (UniProt P53667), the log2 fold change was -0.009.

With MEGF8 (UniProt Q7Z7M0), the log2 fold change is -0.028.

Consider MCUB (UniProt Q9NWR8), for which the log2 fold change is 0.05.

For KIFC3 isoform 6 (UniProt Q9BVG8), the log2 fold change is -0.034.

On to LEPROT (UniProt O15243), for which the log2 fold change is 0.

As to MMS22L (UniProt Q6ZRQ5), the log2 fold change was -0.018.

Consider MRC2 (UniProt Q9UBG0), for which the log2 fold change is 0.035.

With MED28 (UniProt Q9H204), the log2 fold change was -0.012.

Take MCMBP isoform 2 (UniProt Q9BTE3): the log2 fold change was -0.092.

On to LGALS3BP (UniProt Q08380), for which the log2 fold change is -0.087.

Turning to LRP1 (UniProt Q07954), the log2 fold change is 0.022.

As for KMT2B (UniProt Q9UMN6), the log2 fold change is -0.033.

As to LRRC9 (UniProt Q6ZRR7), the log2 fold change is 0.074.

LRRIQ1 (UniProt Q96JM4): the log2 fold change was -0.073.

With MINDY1 isoform 3 (UniProt Q8N5J2), the log2 fold change was 0.051.

KRIT1 (UniProt O00522): the log2 fold change is 0.016.

Turning to MAPKAP1 (UniProt Q9BPZ7), the log2 fold change was -0.029.

Take MAP4 isoform 5 (UniProt P27816): the log2 fold change was -0.061.

Turning to LRRC7 (UniProt Q96NW7), the log2 fold change is 0.001.

MRPL22 (UniProt Q9NWU5): the log2 fold change is 0.016.

Compound in a further experiment: Cc1ccc(NC(=O)c2ccc(CN3CC[C@H](N(C)C)C3)c(C(F)(F)F)c2)cc1Nc1nccc(-c2cncnc2)n1 [bafetinib]
Described as above. An outline of the steps:
as §1
On to MAP4K4 isoform 3 (UniProt O95819), for which the log2 fold change was 0.03.

Consider MARCHF6 (UniProt O60337), for which the log2 fold change was -0.105.

For KLC1 isoform 10 (UniProt Q07866), the log2 fold change is 0.032.

Regarding METTL21A (UniProt Q8WXB1), the log2 fold change is -0.04.

Consider KLHL12 isoform 2 (UniProt Q53G59), for which the log2 fold change is -0.131.

MME (UniProt P08473): the log2 fold change is 0.058.

With LIMK1 (UniProt P53667), the log2 fold change was -0.348.

Turning to MEGF8 (UniProt Q7Z7M0), the log2 fold change was 0.068.

Regarding MAPK12 (UniProt P53778), the log2 fold change was 0.

Turning to MCUB (UniProt Q9NWR8), the log2 fold change was -0.045.

For KIFC3 isoform 6 (UniProt Q9BVG8), the log2 fold change was -0.221.

Turning to LEPROT (UniProt O15243), the log2 fold change is -0.067.

Consider MMS22L (UniProt Q6ZRQ5), for which the log2 fold change is -0.152.

With LY6E (UniProt Q16553), the log2 fold change is -0.2.

Turning to MCMBP isoform 2 (UniProt Q9BTE3), the log2 fold change is 0.235.

On to MINDY1 isoform 3 (UniProt Q8N5J2), for which the log2 fold change is -0.11.

On to KRIT1 (UniProt O00522), for which the log2 fold change is -0.041.

Turning to KIF21A (UniProt H0YI78), the log2 fold change was 0.187.

Take MAP4 isoform 5 (UniProt P27816): the log2 fold change is 0.081.

LRRC7 (UniProt Q96NW7): the log2 fold change is 0.112.

For MAP4K4 isoform 6 (UniProt O95819), the log2 fold change is 0.016.
